# Source: PubChem BioAssay (EPA / NIEHS)
# Records with an inconclusive call do not appear. Active and inactive are the calls of the source. Rule for the calls: active = hit-call score of the fitted dose curve at least 0.9, where 1 is the maximum; inconclusive = response in the unintended direction; inactive = score below 0.9.
# Biological target: Androgen receptor (Homo sapiens) (UniProt P10275)
# Assay: ATG_AR_TRANS: Attagene TRANS-FACTORIAL HepG2 Assay for human Androgen Receptor (AR) (AID 2282973)
# Conditions: HepG2 Attagene TRANS-FACTORIAL AR reporter transcription
# Experimental: ATG_TRANS is a cell-based, multiplexed-readout assay that uses HepG2, a human liver cell line, with measurements taken at 24 hours after chemical dosing in a 24-well plate.ATG_AR_TRANS is one of 30 assay component(s) measured or calculated from the ATG_TRANS assay. It is designed to make measurements of mRNA induction, a form of inducible reporter, as detected with fluorescence intensity signals by Reverse transcription polymerase chain reaction (RT-PCR) and Capillary electrophoresis technology.Data from the assay component ATG_AR_TRANS was analyzed into 1 assay endpoint. This assay endpoint, ATG_AR_TRANS, was analyzed in the positive analysis fitting direction relative to DMSO as the negative control and baseline of activity. Using a type of inducible reporter, measures of mRNA for gain-of-signal activity can be used to understand the reporter gene at the transcription factor-level as they relate to the gene AR. Furthermore, this assay endpoint can be referred to as a primary readout, because this assay has produced multiple assay endpoints where this one serves a reporter gene function. To generalize the intended target to other relatable targets, this assay endpoint is annotated to the nuclear receptor intended target family, where the subfamily is steroidal.
# Human liver HepG2 cells are transiently transfected with multiple reporter transcription units (MRTUs) in 6-well plates using FuGene 6 reagent (Roche; 3 ml FuGene/1 mg DNA). The MRTU constructs are regulated by a cis-regulating element (promoter). […] A major difference between the CIS and TRANS system is that in CIS activities of endogenous TFs are measured, whereas the TRANS assay evaluates changes in activities of exogenous, chimeric NR-Gal4 proteins. […] At the end of 24 hour incubation, total RNA was isolated using TriZol reagent (Invitrogen). The isolated RNA is then reverse-transcribed using oligo(dT) primer and Mo-MLV reverse transcriptase (Invitrogen) with DNAse I (Ambion) treatment for 30 min. The one-tenth of the produced cDNA was amplified by PCR using Taq DNA polymerase (Invitrogen) and two reporter sequence-specific primers. The PCR products were fluorescently labeled by primer extension with 6-arboxyfluorescein (6-FAM) 5'-labeled reporter sequence-specific primer (2 min at 95 C, 20 s at 68 C and 10 min at 72 C) and these products were digested with 5U of HpaI (New England Biolabs) for 2h at 37 C. The fragments were purified using Qiaquick PCR columns (Qiagen), analyzed on an ABI 3130xL genetic analyzer (Applied Biosystems) with peak positions identified by using a set of X-rhodamine (ROX)-labeled MapMarker1000 molecular weight standards (BioVentures). The raw capillary electrophoresis data was processed using Attagraph software (Attagene).
# Sequence of Androgen receptor (Homo sapiens) (P10275 whole entry, looked up): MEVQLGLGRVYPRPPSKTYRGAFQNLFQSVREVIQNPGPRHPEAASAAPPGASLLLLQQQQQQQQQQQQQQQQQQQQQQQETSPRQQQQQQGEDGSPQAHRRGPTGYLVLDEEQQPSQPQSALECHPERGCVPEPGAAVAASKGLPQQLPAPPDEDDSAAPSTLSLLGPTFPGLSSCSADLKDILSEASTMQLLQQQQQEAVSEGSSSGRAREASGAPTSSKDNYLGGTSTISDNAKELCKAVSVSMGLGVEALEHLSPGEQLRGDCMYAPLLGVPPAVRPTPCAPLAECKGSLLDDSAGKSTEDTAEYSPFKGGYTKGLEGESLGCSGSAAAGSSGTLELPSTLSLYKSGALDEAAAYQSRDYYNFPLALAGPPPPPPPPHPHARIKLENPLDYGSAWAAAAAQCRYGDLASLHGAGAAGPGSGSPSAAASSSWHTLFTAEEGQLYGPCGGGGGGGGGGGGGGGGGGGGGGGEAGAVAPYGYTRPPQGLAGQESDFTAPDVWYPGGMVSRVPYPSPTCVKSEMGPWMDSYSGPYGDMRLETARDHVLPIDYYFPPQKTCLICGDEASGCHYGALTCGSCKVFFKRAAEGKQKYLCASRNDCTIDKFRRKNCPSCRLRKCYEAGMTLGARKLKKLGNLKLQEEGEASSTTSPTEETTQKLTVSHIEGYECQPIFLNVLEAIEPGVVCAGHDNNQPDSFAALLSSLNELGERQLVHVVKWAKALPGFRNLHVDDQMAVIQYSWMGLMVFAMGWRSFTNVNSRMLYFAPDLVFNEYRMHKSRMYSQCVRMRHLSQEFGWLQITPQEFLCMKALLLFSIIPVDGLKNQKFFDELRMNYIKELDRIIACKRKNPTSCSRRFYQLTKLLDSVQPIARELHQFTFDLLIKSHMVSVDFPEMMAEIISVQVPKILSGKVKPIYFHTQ
row,Structure (SMILES),outcome
1,COc1ccc([N+](=O)[O-])cc1O,inactive
2,O=NN1CCCCCC1,inactive
3,COP(=S)(OC)Oc1cc(Cl)c(I)cc1Cl,inactive
4,Cc1cc(C(C)(C)c2ccc(O)c(C)c2)ccc1O,inactive
5,COCCl,inactive
6,O=C(CCl)Nc1ccccc1,inactive
7,C=CC(=O)[O][Sn]([CH2]CCC)([CH2]CCC)[CH2]CCC,inactive
8,CN(C1CCCCC1)C1CCCCC1,inactive
9,NC(=O)CCl,inactive
10,Brc1ccc(Oc2c(Br)cc(Br)cc2Br)c(Br)c1,inactive
11,Cc1ccc(CCl)cc1,inactive
12,O=C(Cl)OCCOCCOC(=O)Cl,inactive
13,CCCCOP(=O)(CCCC)OCCCC,inactive
14,O=C(N[C@H]1CN2CCC1CC2)c1ccc2c(c1)OCCO2,inactive
15,COC(F)(C(F)(F)C(F)(F)F)C(F)(C(F)(F)F)C(F)(F)F (stereo not given),inactive
16,CCOC(=O)Cc1ccccc1,inactive
17,OC(Cc1ccccc1Cl)(Cn1[nH]cnc1=S)C1(Cl)CC1 (stereo not given),inactive
18,CCC(C)(C#N)N=NC(C)(C#N)CC (stereo not given),inactive
19,O=S1(=O)OC(c2cc(Br)c(O)c(Br)c2)(c2cc(Br)c(O)c(Br)c2)c2ccccc21,inactive
20,CCOP(=S)(OCC)SCS(=O)(=O)C(C)(C)C,inactive

row,Structure (SMILES),outcome
1,CN(CCCC(O)c1cccnc1)N=O (stereo not given),inactive
2,[Cl][Sn]([c]1ccccc1)([c]1ccccc1)[c]1ccccc1,inactive
3,Cc1ccc(OP(=O)(Oc2ccc(C)cc2C)Oc2ccc(C)cc2C)c(C)c1,inactive
4,CC(C)N(C(=O)CCl)c1ccccc1,inactive
5,Cc1ccccc1OP(=O)(Oc1ccccc1C)Oc1ccccc1C,inactive
6,CCOP(=S)(OCC)OP(=S)(OCC)OCC,inactive
7,OC(c1ccc(Cl)cc1)(c1ccc(Cl)cc1)c1cccnc1,inactive
8,CCOC(=O)c1ccccc1S(=O)(=O)NC(=O)Nc1nc(Cl)cc(OC)n1,inactive
9,CC(=O)C(F)(F)C(F)(F)F,inactive
10,CC1(C)COP(Oc2ccccc2)OC1,inactive
11,N#Cc1ccccc1N,inactive
12,C[CH2][Hg][S]c1ccccc1C(=O)O,inactive
13,CNC(=O)N(C)c1nc2ccccc2s1,inactive
14,C=CCOC(F)(C(F)(F)F)C(F)(F)F,inactive
15,O=C(O)COc1cc(Cl)c(Cl)cc1Cl,inactive
16,O=C1C=CC(=O)c2ccccc21,inactive
17,O=C(NC(=O)c1c(F)cccc1F)Nc1cc(Cl)c(Oc2ncc(C(F)(F)F)cc2Cl)c(Cl)c1,inactive
18,c1cc[c]([Sb]([c]2ccccc2)[c]2ccccc2)cc1,inactive
19,CC(F)(F)CC(F)(F)F,inactive
20,Cc1cc(Cl)ccc1OCCCC(=O)O,inactive
